Laboratory results: PubChem BioAssay (NCI)
The panel holds about 83,000 compounds, 20% with a hit somewhere; the sample as a whole holds those more often.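 A percent growth of 40 corresponds to 60% growth inhibition; 0 means no net growth; -100 means all cells died. Active threshold: below 10.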 The source made the active and inactive calls.

Columns and labels:
Assay in all cases: NCI-60 one-dose screen, 48 h (100 = growth as untreated, 0 = no growth, -100 = all killed)
Settings in all cases: 10 µM unless noted
[1] = tested on: T-47D breast
[2] = tested on: BT-549 breast
[3] = tested on: MDA-MB-435 melanoma
[4] = tested on: SW-620 colon
[5] = tested on: MCF7 breast
[6] = tested on: HCT-116 colon
[7] = tested on: HCC-2998 colon
[8] = tested on: KM12 colon

Measured: growth

COc1cc(NCCCCCN)c2ncccc2c1
inactive: [1] 96.2% | [2] 113% | [3] 114% | [4] 99.4% | [5] 83.2% | [6] 89.1% | [7] 125% | [8] 109%

O=C(Nc1ccc2c(c1)OCO2)C(=O)c1c[nH]c2cc(F)ccc12
inactive: [1] 46.7% | [2] 70.3% | [3] 34.7% | [4] 34.3% | [5] 57.7% | [6] 56.7% | [7] 25.3% | [8] 27.1%

COc1cc(Nc2ncccc2C(=O)NCc2cn(Cc3cccc(Oc4ccccc4)c3)nn2)cc(OC)c1
inactive: [1] 50.3% | [2] 43.8% | [4] 31.4% | [5] 18.3% | [6] 19.5% | [7] 55% | [8] 16.7%
active: [3] -15.3%

O=[N+]([O-])c1ccc(Sc2ncccn2)c([N+](=O)[O-])c1
active: [2] -16.3%
inactive: [1] 41.1% | [3] 69.2% | [4] 22.8% | [5] 34.4% | [6] 37.5% | [7] 66.2% | [8] 55.9%

COc1ccc(C2=C(c3cc(OC)c(OC)c(OC)c3)C(=O)CC2)cc1
inactive: [1] 60.5% | [2] 28.3% | [4] 19.3% | [5] 16.3%
active: [3] -19.2% | [6] 6.43% | [7] -11.3% | [8] 5.46%

Cc1cc(N/N=C/c2nc(-c3ccc(Br)cc3)oc2C)c2cc(Cl)ccc2n1
inactive: [1] 95.8% | [2] 98.1% | [3] 16.8% | [7] 96.1% | [8] 84%
active: [4] -8.11% | [5] -55% | [6] -16.5%

CCC(=O)OC1=CN2C(=NC(c3ccc(N)cc3)=CC2c2cc(OC)c(OC)c(OC)c2)S1 (configuration not stated)
inactive: [1] 58.2% | [2] 26.8% | [3] 23.1% | [4] 28.3% | [5] 16.7% | [6] 17.9% | [7] 89% | [8] 47.4%

Fc1ccc(Nc2ncnc3ccc(-c4cnc5[nH]ccc5c4)cc23)cc1Cl
inactive: [2] 20.3% | [3] 51.8% | [7] 34% | [8] 23.3%
active: [1] -35.3% | [4] 4.35% | [5] 9.34% | [6] -36.3%

CC(C)NCCCNC1=C(Cl)C(=O)c2ccccc2C1=O
inactive: [1] 101% | [2] 99.8% | [5] 63.4% | [6] 70.7% | [7] 59.7% | [8] 87.2%
active: [3] -66% | [4] -30.7%

O=C1c2c(Cl)c(Cl)c(Cl)c(Cl)c2C(=O)C2(Cl)CC=CCC12Cl (configuration not stated)
inactive: [2] 43.6% | [3] 21.5%
active: [1] -38.3% | [4] -68.7% | [5] -57.5% | [6] -90.2% | [7] -43% | [8] -6.67%

COc1ccc(C2C=C(c3ccc(OC)c(OC)c3)N=C3SC=C(C)N32)c(Br)c1 (configuration not stated)
inactive: [1] 98.3% | [2] 99% | [3] 110% | [4] 109% | [5] 94.5% | [6] 105% | [7] 110% | [8] 107%

O=C(Nc1ccc(Cl)c(Cl)c1)NS(=O)(=O)c1cnccc1Oc1ccc(F)cc1
inactive: [2] 93.7% | [3] 86.8% | [4] 65.3% | [5] 58.6% | [6] 41.3% | [7] 76.7% | [8] 48.7%
active: [1] -0.777%

COc1ccc2c(c1)C(c1cc(OC)c3c(c1)OCO3)C1=C(COC1=O)N2 (configuration not stated)
active: [3] -13.5% | [8] 9.2%
inactive: [1] 52.4% | [2] 23.4% | [4] 23.3% | [5] 16.2% | [6] 12.7% | [7] 10.6%

ClC(Cl)c1nc(-c2ccccc2)nc2cc(-c3ccccc3)nn12
inactive: [1] 24.2% | [2] 93.3% | [3] 94.2% | [4] 14.8% | [5] 47.9% | [6] 29.7% | [7] 88.9% | [8] 37.3%

O=c1[nH]c(Nc2ccc(S(=O)(=O)O)cc2)nc2nc(Nc3ccc(NC(=S)Nc4ccccc4)cc3)nc(-c3ccc(O)cc3O)c12
inactive: [1] 90.7% | [2] 152% | [3] 111% | [4] 107% | [5] 107% | [6] 109% | [7] 112% | [8] 95.2%

O=Nc1c(-c2cccc([N+](=O)[O-])c2)nc2ncccn12
inactive: [1] 73% | [2] 73.4% | [3] 99.2% | [4] 18.2% | [5] 70.2% | [6] 51.1% | [7] 93.6% | [8] 89.3%

COc1ccc(-c2nc(N3CCCC3=O)sc2Br)cc1OC
inactive: [1] 89.2% | [2] 93.2% | [3] 93.5% | [4] 102% | [5] 96.9% | [6] 97.4% | [7] 108% | [8] 92.7%

O=[N+]([O-])c1ccc(-c2cn(-c3ccccc3)c(-c3ccccc3)n2)cc1
inactive: [1] 65.9% | [2] 96% | [3] 100% | [4] 95% | [5] 74.4% | [6] 87.1% | [7] 104% | [8] 94.4%

Cc1cccc(/C=N/Nc2cc(C)c3cccc(C)c3n2)n1
inactive: [1] 83% | [2] 91.4% | [3] 96.3% | [4] 94.7% | [5] 48.4% | [6] 65.1% | [7] 108% | [8] 97.5%

CN(C[C@H]1Cc2c(cccc2N2CCN(Cc3ccccn3)CC2)CN1)[C@H]1CCCc2cccnc21
inactive: [1] 44.6% | [2] 81.9% | [3] 69.6% | [4] 51.3% | [5] 44.1% | [6] 30.8% | [7] 94% | [8] 51.7%

COc1cc(/C=N\NC(=O)CN2CCN(c3cc4c(cc3F)c(=O)c(C(=O)N/N=C/c3cc(OC)c(OC)c(OC)c3)cn4C3CC3)CC2)cc(OC)c1OC
active: [1] -12.3% | [2] -17.7% | [3] -45.1% | [4] 6.11% | [5] 7.55% | [6] -32.5% | [7] -95.2% | [8] -61.7%

O=C(O)c1nc(-c2ccccc2)oc1N1CCOCC1
inactive: [1] 82.9% | [2] 97.5% | [3] 97.5% | [4] 96% | [5] 98.3% | [6] 94.6% | [7] 105% | [8] 88.9%

COc1ccc2[nH]c(=O)c(/C=N/Nc3nc(-c4ccccc4)cs3)c(O)c2c1
inactive: [1] 72.6% | [2] 60.8% | [3] 79.3% | [4] 67.2% | [5] 67.2% | [6] 50.8% | [7] 77.6% | [8] 69.3%

COc1ccc(-c2ccc(-c3ccc(C(=N)N)s3)s2)cc1Cl
active: [1] 6.3% | [3] -81.4% | [4] -78.7% | [5] -66.2% | [6] -95.8% | [7] 9.04% | [8] -86.1%
inactive: [2] 94.9%

CN1C(=O)N(C)C2C1NN=c1s/c(=C\c3cccnc3)c(=O)n12 (configuration not stated)
inactive: [1] 91.2% | [2] 79.9% | [4] 59.1% | [5] 51.6% | [6] 75.9% | [7] 92.2% | [8] 53.8%
active: [3] 8.5%

COc1ccc(Nc2[nH]n3c(=O)cc(-c4ccccc4)nc3c2C(=O)Nc2ccc(C)cc2)c(OC)c1
inactive: [1] 83.8% | [2] 92.9% | [3] 96.8% | [4] 99.5% | [5] 99.6% | [6] 84.2% | [7] 111% | [8] 106%

COC1=C(OC)C(=O)C(CCCCCCCCCC[P+](c2ccccc2)(c2ccccc2)c2ccccc2)=C(C)C1=O
active: [1] -59% | [2] -78.9% | [3] -82.6% | [4] -13.2% | [5] -49.9% | [6] 6.18% | [7] -18.3% | [8] -37.5%

C=CCn1c2ccccc2c2c3c(c4c5ccccc5n(CC=C)c4c21)C(=O)N(O)C3=O
inactive: [1] 13% | [2] 45% | [3] 42.7% | [4] 54.9% | [5] 13% | [6] 22.3% | [7] 36.5% | [8] 26.4%

COc1cc(/C=C/C(=O)/C=C/c2cc(OC)c3c(c2)OCO3)cc2c1OCO2
active: [3] -21.2% | [6] -93.9% | [8] -17.1%
inactive: [1] 88.6% | [2] 84.3% | [4] 11.5% | [5] 19.8% | [7] 14.6%
